# Results as given in publication PMC8384837, “Expanding the binding specificity for RNA recognition by a PUF domain”.
# Tests used:
# Experiment in all cases: yeast three-hybrid, YBZ-1, SC-Leu-His + 0.5 mM 3-AT, 4 days
# Conditions in all cases: tags: N-Gal4 AD-HA kept; label: inside an RPR1-promoter hybrid RNA with tandem MS2 sites; ssRNA
# PUM1 PUF domain R1-RQQ = PUM1 PUF domain R1-RQQ (Homo sapiens, UniProt Q14671 828-1176, S863R;R864Q)
# How it was run: (§1)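 Matching RNA elements and Pumilio-1 PUF domain libraries, randomized at the three base-contacting residues of every repeat, were co-expressed from a centromeric plasmid in strain YBZ-1 (LexA–MS2 coat fusion, HIS3 reporter). The repeat regions were PCR-amplified and Illumina-sequenced from cells grown four days on SC-Leu (input) or SC-Leu-His + 0.5 mM 3-AT (selection). The interaction score is the log change in variant frequency from input to selection. It is computed in log2, with a pseudocount of 1 for absent variants.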
# PUM1 PUF domain R1-RNS = PUM1 PUF domain R1-RNS (Homo sapiens, UniProt Q14671 828-1176, S863R;R864N;Q867S)
# How it was run: as §1
# PUM1 PUF domain R1-YAR = PUM1 PUF domain R1-YAR (Homo sapiens, UniProt Q14671 828-1176, S863Y;R864A;Q867R)
# How it was run: as §1
# PUM1 PUF domain R1-TFE = PUM1 PUF domain R1-TFE (Homo sapiens, UniProt Q14671 828-1176, S863T;R864F;Q867E)
# How it was run: as §1
# PUM1 PUF domain R8-GWQ = PUM1 PUF domain R8-GWQ (Homo sapiens, UniProt Q14671 828-1176, N1122G;Y1123W)
# How it was run: as §1
# PUM1 PUF domain R5-MRE = PUM1 PUF domain R5-MRE (Homo sapiens, UniProt Q14671 828-1176, C1007M;Q1011E)
# How it was run: as §1
# PUM1 PUF domain R3-ARP = PUM1 PUF domain R3-ARP (Homo sapiens, UniProt Q14671 828-1176, C935A;Q939P)
# How it was run: as §1
# PUM1 PUF domain R3-IFE = PUM1 PUF domain R3-IFE (Homo sapiens, UniProt Q14671 828-1176, C935I;R936F;Q939E)
# How it was run: as §1
# PUM1 PUF domain R5-TKR = PUM1 PUF domain R5-TKR (Homo sapiens, UniProt Q14671 828-1176, C1007T;R1008K;Q1011R)
# How it was run: as §1
# PUM1 PUF domain R5-KAD = PUM1 PUF domain R5-KAD (Homo sapiens, UniProt Q14671 828-1176, C1007K;R1008A;Q1011D)
# How it was run: as §1
# PUM1 PUF domain R5-DLR = PUM1 PUF domain R5-DLR (Homo sapiens, UniProt Q14671 828-1176, C1007D;R1008L;Q1011R)
# How it was run: as §1
# PUM1 PUF domain R6-AFS = target: T1, PUM1 PUF domain R6-AFS (Homo sapiens, UniProt Q14671 828-1176, N1043A;Y1044F;Q1047S)
# T1 sequence: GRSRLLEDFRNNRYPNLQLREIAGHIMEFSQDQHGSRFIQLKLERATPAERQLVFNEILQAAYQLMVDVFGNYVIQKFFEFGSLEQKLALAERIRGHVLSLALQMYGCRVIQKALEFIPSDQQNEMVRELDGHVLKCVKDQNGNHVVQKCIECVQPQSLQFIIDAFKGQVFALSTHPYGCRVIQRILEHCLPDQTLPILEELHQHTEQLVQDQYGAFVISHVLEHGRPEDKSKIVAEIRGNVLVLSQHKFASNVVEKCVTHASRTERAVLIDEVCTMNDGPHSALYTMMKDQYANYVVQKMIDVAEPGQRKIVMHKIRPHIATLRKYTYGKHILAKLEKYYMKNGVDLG
# How it was run: as §1
# PUM1 PUF domain R3-GRV = PUM1 PUF domain R3-GRV (Homo sapiens, UniProt Q14671 828-1176, C935G;Q939V)
# How it was run: as §1
# PUM1 PUF domain R4-SCS = PUM1 PUF domain R4-SCS (Homo sapiens, UniProt Q14671 828-1176, N971S;H972C;Q975S)
# How it was run: as §1
# PUM1 PUF domain R4-TRQ = PUM1 PUF domain R4-TRQ (Homo sapiens, UniProt Q14671 828-1176, N971T;H972R)
# How it was run: as §1
# PUM1 PUF domain R4-EYD = PUM1 PUF domain R4-EYD (Homo sapiens, UniProt Q14671 828-1176, N971E;H972Y;Q975D)
# How it was run: as §1
# PUM1 PUF domain R3-PWF = PUM1 PUF domain R3-PWF (Homo sapiens, UniProt Q14671 828-1176, C935P;R936W;Q939F)
# How it was run: as §1
# PUM1 PUF domain R4-SNF = PUM1 PUF domain R4-SNF (Homo sapiens, UniProt Q14671 828-1176, N971S;H972N;Q975F)
# How it was run: as §1
# PUM1 PUF domain R4-HNI = PUM1 PUF domain R4-HNI (Homo sapiens, UniProt Q14671 828-1176, N971H;H972N;Q975I)
# How it was run: as §1
# PUM1 PUF domain R3-RTG = PUM1 PUF domain R3-RTG (Homo sapiens, UniProt Q14671 828-1176, C935R;R936T;Q939G)
# How it was run: as §1
# Sequence of PUM1 PUF domain R5-TKR (Q14671 828-1176 C1007T/R1008K/Q1011R): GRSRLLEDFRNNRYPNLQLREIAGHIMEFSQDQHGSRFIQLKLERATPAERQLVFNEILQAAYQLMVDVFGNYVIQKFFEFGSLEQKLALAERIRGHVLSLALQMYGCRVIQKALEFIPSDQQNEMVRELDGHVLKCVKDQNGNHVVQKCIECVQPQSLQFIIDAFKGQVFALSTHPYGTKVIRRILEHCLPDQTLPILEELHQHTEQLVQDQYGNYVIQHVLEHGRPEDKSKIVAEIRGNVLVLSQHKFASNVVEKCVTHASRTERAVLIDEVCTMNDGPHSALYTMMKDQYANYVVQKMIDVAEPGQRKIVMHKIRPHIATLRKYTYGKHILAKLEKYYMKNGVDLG
# Sequence of PUM1 PUF domain R4-SNF (Q14671 828-1176 N971S/H972N/Q975F): as the sequence (Q14671 828-1176 C1007T/R1008K/Q1011R) above, with N144S, H145N, Q148F, T180C, K181R, R184Q counted along it
# Sequence of PUM1 PUF domain R5-DLR (Q14671 828-1176 C1007D/R1008L/Q1011R): as the sequence (Q14671 828-1176 C1007T/R1008K/Q1011R) above, with T180D, K181L counted along it
# Sequence of PUM1 PUF domain R5-KAD (Q14671 828-1176 C1007K/R1008A/Q1011D): as the sequence (Q14671 828-1176 C1007T/R1008K/Q1011R) above, with T180K, K181A, R184D counted along it
sequence,measurement,setting,value
GGCUAGAACUAGUGGAUCCCCCGGCGCCCGGCGGCUCGAGCCCGGGUAAGUGUAAAUCGUCUGCAUGCCGCCGGGCGCCAUGCCUGCAGGUCGACUCUAGAAAACAUG,binding signal,PUM1 PUF domain R1-RQQ,3.45 log2 enrichment (interaction score)
same,binding signal,PUM1 PUF domain R1-RNS,2.4 log2 enrichment (interaction score)
same,binding signal,PUM1 PUF domain R1-YAR,6.19 log2 enrichment (interaction score)
GGCUAGAACUAGUGGAUCCCCCGGCGCCCGGCGGCUCGAGCCCGGGUAAGUGUAAAUUGUCUGCAUGCCGCCGGGCGCCAUGCCUGCAGGUCGACUCUAGAAAACAUG,binding signal,PUM1 PUF domain R1-TFE,3.49 log2 enrichment (interaction score)
same,binding signal,PUM1 PUF domain R1-YAR,5.79 log2 enrichment (interaction score)
GGCUAGAACUAGUGGAUCCCCCGGCGCCCGGCGGCUCGAGCCCGGGUAAGCGUAAAUAGUCUGCAUGCCGCCGGGCGCCAUGCCUGCAGGUCGACUCUAGAAAACAUG,binding signal,PUM1 PUF domain R8-GWQ,3.56 log2 enrichment (interaction score)
GGCUAGAACUAGUGGAUCCCCCGGCGCCCGGCGGCUCGAGCCCGGGUAAGUGUGAAUAGUCUGCAUGCCGCCGGGCGCCAUGCCUGCAGGUCGACUCUAGAAAACAUG,binding signal,PUM1 PUF domain R5-MRE,2.77 log2 enrichment (interaction score)
GGCUAGAACUAGUGGAUCCCCCGGCGCCCGGCGGCUCGAGCCCGGGUAAGUGUUAAUAGUCUGCAUGCCGCCGGGCGCCAUGCCUGCAGGUCGACUCUAGAAAACAUG,binding signal,PUM1 PUF domain R5-MRE,0.96 log2 enrichment (interaction score)
GGCUAGAACUAGUGGAUCCCCCGGCGCCCGGCGGCUCGAGCCCGGGUAAGUGUAAGUAGUCUGCAUGCCGCCGGGCGCCAUGCCUGCAGGUCGACUCUAGAAAACAUG,binding signal,PUM1 PUF domain R3-ARP,1.52 log2 enrichment (interaction score)
same,binding signal,PUM1 PUF domain R3-IFE,5.39 log2 enrichment (interaction score)
GGCUAGAACUAGUGGAUCCCCCGGCGCCCGGCGGCUCGAGCCCGGGUAAGUGUCAAUAGUCUGCAUGCCGCCGGGCGCCAUGCCUGCAGGUCGACUCUAGAAAACAUG,binding signal,PUM1 PUF domain R5-TKR,6.59 log2 enrichment (interaction score)
same,binding signal,PUM1 PUF domain R5-KAD,2.78 log2 enrichment (interaction score)
same,binding signal,PUM1 PUF domain R5-DLR,4.71 log2 enrichment (interaction score)
GGCUAGAACUAGUGGAUCCCCCGGCGCCCGGCGGCUCGAGCCCGGGUAAGUGAAAAUAGUCUGCAUGCCGCCGGGCGCCAUGCCUGCAGGUCGACUCUAGAAAACAUG,binding signal,PUM1 PUF domain R6-AFS,3.01 log2 enrichment (interaction score)
GGCUAGAACUAGUGGAUCCCCCGGCGCCCGGCGGCUCGAGCCCGGGUAAGUGUAAAUAGUCUGCAUGCCGCCGGGCGCCAUGCCUGCAGGUCGACUCUAGAAAACAUG,binding signal,PUM1 PUF domain R3-GRV,2.81 log2 enrichment (interaction score)
same,binding signal,PUM1 PUF domain R8-GWQ,2.82 log2 enrichment (interaction score)
same,binding signal,PUM1 PUF domain R4-SCS,2.13 log2 enrichment (interaction score)
same,binding signal,PUM1 PUF domain R5-MRE,1.14 log2 enrichment (interaction score)
same,binding signal,PUM1 PUF domain R3-ARP,4.92 log2 enrichment (interaction score)
same,binding signal,PUM1 PUF domain R6-AFS,1.74 log2 enrichment (interaction score)
same,binding signal,PUM1 PUF domain R4-TRQ,4.68 log2 enrichment (interaction score)
same,binding signal,PUM1 PUF domain R4-EYD,2.77 log2 enrichment (interaction score)
same,binding signal,PUM1 PUF domain R3-PWF,3.15 log2 enrichment (interaction score)
GGCUAGAACUAGUGGAUCCCCCGGCGCCCGGCGGCUCGAGCCCGGGUAAGUGUACAUAGUCUGCAUGCCGCCGGGCGCCAUGCCUGCAGGUCGACUCUAGAAAACAUG,binding signal,PUM1 PUF domain R4-SCS,0.74 log2 enrichment (interaction score)
same,binding signal,PUM1 PUF domain R4-SNF,3.39 log2 enrichment (interaction score)
GGCUAGAACUAGUGGAUCCCCCGGCGCCCGGCGGCUCGAGCCCGGGUAAGUGUAUAUAGUCUGCAUGCCGCCGGGCGCCAUGCCUGCAGGUCGACUCUAGAAAACAUG,binding signal,PUM1 PUF domain R4-SCS,1.72 log2 enrichment (interaction score)
same,binding signal,PUM1 PUF domain R4-HNI,4.84 log2 enrichment (interaction score)
GGCUAGAACUAGUGGAUCCCCCGGCGCCCGGCGGCUCGAGCCCGGGUAAGUGUAAUUAGUCUGCAUGCCGCCGGGCGCCAUGCCUGCAGGUCGACUCUAGAAAACAUG,binding signal,PUM1 PUF domain R3-GRV,1.12 log2 enrichment (interaction score)
same,binding signal,PUM1 PUF domain R3-ARP,1.4 log2 enrichment (interaction score)
same,binding signal,PUM1 PUF domain R3-RTG,2.9 log2 enrichment (interaction score)
same,binding signal,PUM1 PUF domain R3-PWF,1.18 log2 enrichment (interaction score)
GGCUAGAACUAGUGGAUCCCCCGGCGCCCGGCGGCUCGAGCCCGGGUAAGUGUAAAUGGUCUGCAUGCCGCCGGGCGCCAUGCCUGCAGGUCGACUCUAGAAAACAUG,binding signal,PUM1 PUF domain R1-TFE,6.33 log2 enrichment (interaction score)
same,binding signal,PUM1 PUF domain R1-RNS,0.7 log2 enrichment (interaction score)
